Holding throughout (test): log2 fold change, soluble protein after heating vs DMSO (PISA); higher = thermal stabilisation; K562 cells, 10 uM, 30 min; active = over 0.2 and 3.5 SD of the protein, either way, in both replicates (recomputed)
Compound in one assay: Cc1ccc(NC(=O)c2ccc(CN3CC[C@H](N(C)C)C3)c(C(F)(F)F)c2)cc1Nc1nccc(-c2cncnc2)n1 [bafetinib]
In outline:
(§1)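 K562 cells at 2×10^6 cells/mL were given 10 μM compound for 30 min. Aliquots then went through 3 min of heating across 48°C-58°C, were pooled, and were extracted in PBS with 0.5% NP-40 at 4°C, and the supernatant after 21,000xg for 90 min was quantified by TMTpro 16plex LC-MS/MS with channel sums equalised. Thermal stability relative to control samples, from duplicates, is given as log2 fold change.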

Compound in assay [1]: Cc1cccc(CC(=O)N2CCc3c2ccc(-c2cn(C)c4ncnc(N)c24)c3F)n1
The method, boiled down: as §1

Compound in another assay: Cc1cn(-c2cc(NC(=O)c3ccc(C)c(Nc4nccc(-c5cccnc5)n4)c3)cc(C(F)(F)F)c2)cn1 [nilotinib]
In outline: as §1

Compound in assay [2]: Cc1nc(Nc2n[nH]c3c2CN(C(=O)N[C@H](CN(C)C)c2ccccc2)C3(C)C)c2sccc2n1
The method, boiled down: as §1

Compound in another assay: Cc1nc(Nc2ncc(C(=O)Nc3c(C)cccc3Cl)s2)cc(N2CCN(CCO)CC2)n1 [dasatinib]
The method, boiled down:
as §1

Compound in assay [3]: Cc1ncc(-c2ccnc(Nc3ccc(S(C)(=O)=O)cc3)n2)n1C(C)C
In outline: as §1

Compound in assay [4]: Cn1cc(-c2ccc3c(c2)CCN3C(=O)Cc2cccc(C(F)(F)F)c2)c2c(N)ncnc21
In outline: as §1

Compound in assay [5]: Cn1cc(-c2ccc3nnc(C(F)(F)c4ccc5ncccc5c4)n3n2)cn1
In outline: as §1

Compound in another assay: Cn1cncc1[C@@](N)(c1ccc(Cl)cc1)c1ccc2c(c1)c(-c1cccc(Cl)c1)cc(=O)n2C [tipifarnib]
In outline: as §1

Compound in the next assay: FC(F)(F)c1ccc(/C=C/c2nc(COc3ccc(CCCCn4ccnn4)cc3)co2)cc1 [mubritinib]
The method, boiled down:
as §1

The text below walks through data of the supplement of paper PMC10849652.

Of roughly 7,900 targets only a part is listed; those with a hit were picked by preference. About 0.6% of all pairs of compound and target were hits. A number with no mark means an inactive call.

Sequence of UniProt P0CL80 (P0CL80 whole entry, looked up): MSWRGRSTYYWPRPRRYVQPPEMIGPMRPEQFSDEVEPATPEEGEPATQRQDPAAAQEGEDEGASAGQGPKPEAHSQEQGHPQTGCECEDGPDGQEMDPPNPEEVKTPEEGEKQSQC
Sequence of UniProt Q8WUI4 (Q8WUI4 whole entry, looked up): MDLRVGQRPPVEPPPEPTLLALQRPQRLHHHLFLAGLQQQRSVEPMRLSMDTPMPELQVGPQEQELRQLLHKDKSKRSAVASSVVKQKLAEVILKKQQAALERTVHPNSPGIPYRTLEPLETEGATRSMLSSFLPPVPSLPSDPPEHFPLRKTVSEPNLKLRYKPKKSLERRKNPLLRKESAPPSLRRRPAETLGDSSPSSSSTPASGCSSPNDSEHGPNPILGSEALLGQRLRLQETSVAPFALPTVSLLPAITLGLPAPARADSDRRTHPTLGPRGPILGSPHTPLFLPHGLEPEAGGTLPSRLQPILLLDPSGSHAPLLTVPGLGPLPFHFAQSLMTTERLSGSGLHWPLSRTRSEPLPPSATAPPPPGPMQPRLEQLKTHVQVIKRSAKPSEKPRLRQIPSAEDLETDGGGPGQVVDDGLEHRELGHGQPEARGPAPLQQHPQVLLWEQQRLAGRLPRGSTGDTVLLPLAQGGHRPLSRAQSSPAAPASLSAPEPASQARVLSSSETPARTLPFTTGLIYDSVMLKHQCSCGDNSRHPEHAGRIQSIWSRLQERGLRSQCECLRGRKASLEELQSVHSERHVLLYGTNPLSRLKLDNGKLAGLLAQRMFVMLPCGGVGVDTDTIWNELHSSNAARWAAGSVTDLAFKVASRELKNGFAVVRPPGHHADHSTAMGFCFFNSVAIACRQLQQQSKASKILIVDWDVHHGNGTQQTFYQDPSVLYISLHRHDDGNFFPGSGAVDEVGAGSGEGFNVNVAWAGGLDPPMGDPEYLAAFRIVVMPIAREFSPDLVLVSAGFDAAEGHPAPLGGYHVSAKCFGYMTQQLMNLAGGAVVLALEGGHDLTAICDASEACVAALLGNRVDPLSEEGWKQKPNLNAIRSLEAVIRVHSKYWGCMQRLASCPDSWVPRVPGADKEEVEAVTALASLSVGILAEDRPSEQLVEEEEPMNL
Sequence of UniProt Q9P2D3 (Q9P2D3 whole entry, looked up): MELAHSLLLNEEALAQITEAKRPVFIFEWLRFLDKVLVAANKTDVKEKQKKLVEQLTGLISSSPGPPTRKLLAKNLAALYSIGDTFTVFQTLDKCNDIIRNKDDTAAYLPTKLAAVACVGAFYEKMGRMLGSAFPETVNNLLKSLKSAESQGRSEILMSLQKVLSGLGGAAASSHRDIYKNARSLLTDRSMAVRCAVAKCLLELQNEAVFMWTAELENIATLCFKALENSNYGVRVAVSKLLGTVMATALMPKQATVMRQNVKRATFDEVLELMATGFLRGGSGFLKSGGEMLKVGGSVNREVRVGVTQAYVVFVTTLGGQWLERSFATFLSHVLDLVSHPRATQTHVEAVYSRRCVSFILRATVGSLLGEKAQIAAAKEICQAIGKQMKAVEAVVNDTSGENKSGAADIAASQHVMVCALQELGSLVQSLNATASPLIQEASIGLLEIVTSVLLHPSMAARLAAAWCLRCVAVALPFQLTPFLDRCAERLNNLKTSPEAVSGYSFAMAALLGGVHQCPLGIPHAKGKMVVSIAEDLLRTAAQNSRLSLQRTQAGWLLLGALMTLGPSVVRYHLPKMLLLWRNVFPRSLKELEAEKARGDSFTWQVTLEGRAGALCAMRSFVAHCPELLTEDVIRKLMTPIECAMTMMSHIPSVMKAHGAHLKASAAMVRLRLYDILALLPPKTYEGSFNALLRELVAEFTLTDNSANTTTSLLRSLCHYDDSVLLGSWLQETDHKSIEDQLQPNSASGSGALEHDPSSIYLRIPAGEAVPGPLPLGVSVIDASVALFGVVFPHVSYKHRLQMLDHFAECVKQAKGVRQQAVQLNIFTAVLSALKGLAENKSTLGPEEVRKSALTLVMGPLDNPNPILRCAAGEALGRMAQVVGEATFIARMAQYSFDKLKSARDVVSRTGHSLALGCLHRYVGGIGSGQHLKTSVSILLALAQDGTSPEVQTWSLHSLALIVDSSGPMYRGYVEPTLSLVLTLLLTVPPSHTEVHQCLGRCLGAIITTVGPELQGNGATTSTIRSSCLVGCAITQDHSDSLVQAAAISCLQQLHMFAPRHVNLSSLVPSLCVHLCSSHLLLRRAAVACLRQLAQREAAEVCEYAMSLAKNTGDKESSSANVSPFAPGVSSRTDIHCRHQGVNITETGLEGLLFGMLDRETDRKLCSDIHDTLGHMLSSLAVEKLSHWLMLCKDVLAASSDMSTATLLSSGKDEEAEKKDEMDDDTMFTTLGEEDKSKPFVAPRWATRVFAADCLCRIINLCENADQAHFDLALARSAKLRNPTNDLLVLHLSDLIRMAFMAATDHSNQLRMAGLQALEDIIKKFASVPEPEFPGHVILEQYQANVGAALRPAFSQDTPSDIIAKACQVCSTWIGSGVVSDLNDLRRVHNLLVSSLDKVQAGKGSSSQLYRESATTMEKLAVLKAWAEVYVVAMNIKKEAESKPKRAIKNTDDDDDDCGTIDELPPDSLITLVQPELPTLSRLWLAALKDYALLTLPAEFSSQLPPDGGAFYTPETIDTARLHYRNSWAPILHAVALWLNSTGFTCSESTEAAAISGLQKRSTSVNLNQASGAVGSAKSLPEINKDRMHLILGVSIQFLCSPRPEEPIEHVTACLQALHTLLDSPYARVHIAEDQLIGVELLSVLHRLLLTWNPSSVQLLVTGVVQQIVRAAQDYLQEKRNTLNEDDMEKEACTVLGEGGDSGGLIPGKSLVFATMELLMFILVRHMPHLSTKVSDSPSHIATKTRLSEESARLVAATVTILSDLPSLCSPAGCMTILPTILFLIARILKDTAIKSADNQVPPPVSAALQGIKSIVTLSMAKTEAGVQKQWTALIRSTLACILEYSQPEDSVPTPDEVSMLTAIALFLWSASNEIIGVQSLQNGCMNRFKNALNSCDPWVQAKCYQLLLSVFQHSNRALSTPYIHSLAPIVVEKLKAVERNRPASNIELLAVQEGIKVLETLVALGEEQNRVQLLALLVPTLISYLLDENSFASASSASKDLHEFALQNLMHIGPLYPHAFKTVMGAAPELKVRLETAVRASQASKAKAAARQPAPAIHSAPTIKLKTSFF
Sequence of UniProt Q9H0R4 (Q9H0R4 whole entry, looked up): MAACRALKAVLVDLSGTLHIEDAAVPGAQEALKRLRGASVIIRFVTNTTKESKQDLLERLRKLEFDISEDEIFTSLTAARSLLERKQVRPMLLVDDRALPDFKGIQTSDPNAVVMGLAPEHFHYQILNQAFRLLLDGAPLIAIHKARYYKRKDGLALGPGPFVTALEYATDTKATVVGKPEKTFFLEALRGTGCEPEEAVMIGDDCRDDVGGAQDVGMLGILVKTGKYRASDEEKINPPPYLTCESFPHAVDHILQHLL
Sequence of UniProt O94925 (O94925 whole entry, looked up): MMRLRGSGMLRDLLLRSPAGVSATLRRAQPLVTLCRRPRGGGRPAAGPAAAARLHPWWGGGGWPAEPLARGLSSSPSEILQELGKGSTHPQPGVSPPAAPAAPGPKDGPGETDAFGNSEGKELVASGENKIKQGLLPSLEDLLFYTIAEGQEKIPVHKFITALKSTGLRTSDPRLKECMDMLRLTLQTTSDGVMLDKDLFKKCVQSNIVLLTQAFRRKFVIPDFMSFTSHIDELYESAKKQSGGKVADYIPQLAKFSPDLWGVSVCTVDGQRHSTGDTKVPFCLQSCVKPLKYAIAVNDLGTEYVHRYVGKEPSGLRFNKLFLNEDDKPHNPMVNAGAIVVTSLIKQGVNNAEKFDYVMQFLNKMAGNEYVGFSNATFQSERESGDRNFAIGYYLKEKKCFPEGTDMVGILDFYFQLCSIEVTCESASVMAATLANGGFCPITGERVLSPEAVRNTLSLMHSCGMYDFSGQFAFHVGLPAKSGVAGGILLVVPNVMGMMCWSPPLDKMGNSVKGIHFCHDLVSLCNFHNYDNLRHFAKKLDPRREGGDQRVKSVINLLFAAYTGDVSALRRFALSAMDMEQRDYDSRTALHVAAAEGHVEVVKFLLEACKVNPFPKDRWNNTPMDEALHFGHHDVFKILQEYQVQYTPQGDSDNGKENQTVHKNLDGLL
Sequence of UniProt Q8N9F7 (Q8N9F7 whole entry, looked up): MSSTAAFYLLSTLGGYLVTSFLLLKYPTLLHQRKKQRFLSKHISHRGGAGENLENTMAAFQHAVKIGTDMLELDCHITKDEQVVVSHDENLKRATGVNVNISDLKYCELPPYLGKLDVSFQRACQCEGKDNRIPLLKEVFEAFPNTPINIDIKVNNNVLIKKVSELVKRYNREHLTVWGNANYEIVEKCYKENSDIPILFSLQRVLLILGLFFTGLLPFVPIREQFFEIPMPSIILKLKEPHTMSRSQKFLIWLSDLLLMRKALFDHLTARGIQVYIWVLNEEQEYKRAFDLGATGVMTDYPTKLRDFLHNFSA
Sequence of UniProt Q9H6D7 (Q9H6D7 whole entry, looked up): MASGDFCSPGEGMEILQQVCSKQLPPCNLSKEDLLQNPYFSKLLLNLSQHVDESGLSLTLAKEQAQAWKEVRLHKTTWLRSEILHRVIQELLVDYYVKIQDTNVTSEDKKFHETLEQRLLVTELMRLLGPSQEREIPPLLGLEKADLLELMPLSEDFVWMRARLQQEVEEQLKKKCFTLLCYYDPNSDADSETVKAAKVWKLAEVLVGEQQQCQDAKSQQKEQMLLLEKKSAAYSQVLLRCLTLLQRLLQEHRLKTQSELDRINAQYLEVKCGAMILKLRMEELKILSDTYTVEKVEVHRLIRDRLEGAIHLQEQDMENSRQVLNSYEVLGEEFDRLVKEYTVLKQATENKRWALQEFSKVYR
Sequence of UniProt P78417 (P78417 whole entry, looked up): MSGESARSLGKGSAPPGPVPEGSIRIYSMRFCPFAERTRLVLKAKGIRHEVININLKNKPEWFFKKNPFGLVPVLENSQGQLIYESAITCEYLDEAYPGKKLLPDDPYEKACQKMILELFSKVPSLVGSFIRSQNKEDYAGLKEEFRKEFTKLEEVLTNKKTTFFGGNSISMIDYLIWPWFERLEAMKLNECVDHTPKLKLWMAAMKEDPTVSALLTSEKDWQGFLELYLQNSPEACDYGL

Consider FLNA (UniProt P21333), for which the log2 fold change is 0.011 with bafetinib; 0.059 in assay [1]; -0.056 in the assay with nilotinib; -0.025 in assay [2]; -0.158 with dasatinib; 0.059 in assay [3]. Also, the log2 fold change in assay [4] was -0.053; in assay [5] it was 0.007; in the assay with tipifarnib it was -0.176; in the assay with mubritinib, 0.112.
With HEATR5B (UniProt Q9P2D3), the log2 fold change was -0.007 in the assay with bafetinib; 0.014 in assay [1]; -0.049 with nilotinib; -0.066 in assay [2]; -0.119 in the assay with dasatinib; 0.072 in assay [3]. Moreover, the log2 fold change is -0.029 in assay [4], -0.012 in [5], -0.052 with tipifarnib and 0.034 with mubritinib.
For the target GAGE12F (UniProt P0CL80), the log2 fold change in the assay with bafetinib is -0.092; in assay [1], -0.284 (active); in the assay with nilotinib it was 0.052; in assay [2] it was -0.085; with dasatinib it was 0.009; in [3], -0.015. The log2 fold change in assay [4] was -0.004; in assay [5], -0.035; in the assay with tipifarnib, 0.053; in the assay with mubritinib it was 0.085.
Take HAUS4 (UniProt Q9H6D7): the log2 fold change with bafetinib is -0.069; in assay [1] it was 0.023; with nilotinib, 0.08; in assay [2], 0.086; with dasatinib it was 0.178; in assay [3] it was 0.567. The log2 fold change is -0.045 in [4], -0.051 in [5], -0.115 in the assay with tipifarnib and -0.547 with mubritinib.
Turning to HDAC1 (UniProt Q13547), the log2 fold change with bafetinib was 0.306; in [1], -0.046; with nilotinib, -0.023; in [2] it was -0.021; in the assay with dasatinib it was -0.091; in [3], -0.055. Further, the log2 fold change in assay [4] was -0.002; in assay [5], -0.009; with tipifarnib, -0.078; in the assay with mubritinib, -0.025.
Take IFT74 (UniProt Q96LB3): the log2 fold change was -0.095 in the assay with bafetinib; 0.015 in assay [1]; 0.166 in the assay with nilotinib; 0.063 in [2]; 0.057 with dasatinib; 0.008 in [3]. In addition, the log2 fold change was 0.015 in assay [4], -0.053 in assay [5], -0.052 in the assay with tipifarnib and 0.186 in the assay with mubritinib.
In the case of GTF2E1 (UniProt P29083), the log2 fold change with bafetinib is 0.014; in assay [1], 0.037; in the assay with nilotinib it was -0.112; in assay [2] it was -0.168; with dasatinib, -0.173; in [3] it was -0.032. Also, the log2 fold change in assay [4] was 0.02; in assay [5] it was 0.093; with tipifarnib, -0.13; with mubritinib, 0.05.
GLS isoform 3 (UniProt O94925): the log2 fold change in the assay with bafetinib was 0.045; in [1] it was 0.028; with nilotinib, -0.238; in [2] it was -0.162; with dasatinib, -0.282; in [3], 0.046. Further, the log2 fold change in assay [4] was -0.097; in assay [5], 0.114; with tipifarnib, -0.208; with mubritinib, -0.492 (active).
With HDAC7 isoform 5 (UniProt Q8WUI4), the log2 fold change with bafetinib is -0.023; in [1], 0.033; with nilotinib it was 0.024; in [2], -0.378 (active); with dasatinib, -0.134; in [3] it was -0.161. The log2 fold change is 0.026 in [4], -0.021 in assay [5], 0.093 in the assay with tipifarnib and -0.006 in the assay with mubritinib.
Take HNRNPC isoform 2 (UniProt P07910): the log2 fold change is 0.159 in the assay with bafetinib; -0.228 in assay [1]; 0.054 with nilotinib; -0.099 in [2]; 0.425 with dasatinib; -0.286 in [3]. Moreover, the log2 fold change in assay [4] was -0.431; in [5], -0.173; with tipifarnib it was 0.596; in the assay with mubritinib, -0.268.
In the case of GPAT4 (UniProt Q86UL3), the log2 fold change was -0.138 with bafetinib; -0.028 in assay [1]; -0.047 with nilotinib; 0.049 in assay [2]; -0.024 with dasatinib; -0.009 in assay [3]. The log2 fold change is 0.093 in assay [4], -0.018 in assay [5], -0.069 with tipifarnib and -0.008 with mubritinib.
For the target H2AFX (UniProt P16104), the log2 fold change with bafetinib was 0.103; in assay [1], -0.198; with nilotinib it was -0.041; in [2], -0.025; in the assay with dasatinib, 0.283; in assay [3], -0.012. Moreover, the log2 fold change in assay [4] was -0.439; in assay [5] it was -0.146; with tipifarnib, 0.074; with mubritinib it was -0.111.
For GSTO1 (UniProt P78417), the log2 fold change with bafetinib is 0.021; in assay [1], 0.148; with nilotinib, -0.009; in [2], -0.021; with dasatinib it was -0.007; in assay [3], -0.009. Further, the log2 fold change in [4] is 0.019; in assay [5], -0.004; with tipifarnib, -0.014; with mubritinib, 0.018.
HDHD2 (UniProt Q9H0R4): the log2 fold change with bafetinib was 0.068; in assay [1], 0.018; in the assay with nilotinib, 0.024; in assay [2], -0.04; with dasatinib it was 0.042; in assay [3], 0.006. The log2 fold change in [4] is 0.019; in [5], 0.028; in the assay with tipifarnib, -0.011; in the assay with mubritinib, 0.045.
As to GDPD1 (UniProt Q8N9F7), the log2 fold change is 0.088 in the assay with bafetinib; -0.141 in assay [1]; 0.1 with nilotinib; 0.104 in assay [2]; 0.023 in the assay with dasatinib; -0.045 in assay [3]. Also, the log2 fold change was 0.046 in [4], -0.031 in [5], 0.106 with tipifarnib and 0.096 with mubritinib.
